Screens from PubChem.
Most compounds without a hit are left out; they make up all but 8.7% or so of the library.
Pf growth 96h: P. falciparum growth inhibition at 96 hours. P. falciparum luciferase reporter growth, 96 h. Potency, µM (top dose mostly 28.7 µM), most hits filed as inhibitors. 6.9% of 320,000 active
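P. falciparum expressing integrated firefly luciferase, in erythrocytes at 2% hematocrit, 0.05% parasitemia, incubated with compounds 96 h at 37 C, 5% CO2. Growth inhibition read as loss of luminescence; two-generation exposure targets delayed-death apicoplast inhibitors.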
AMA1-RON2 inh: inhibitors of Plasmodium falciparum AMA1-RON2 interaction. Potency, µM (highest dose often 58.2 µM), usual class: inhibitors. 0.2% of 360,000 active. AID 720542. AlphaScreen AMA1-biotinylated RON2 peptide binding; further: nearly all actives have a fitted effect of over 45% in size
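AMA1 (3D7) with his tag at 25 nM final met compounds first, then biotinylated RON2 peptide at 25 nM; detection used donor plus acceptor beads, 10 µg/mL apiece, read by AlphaScreen after 30 min at room temperature.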
Pf growth 48h: P. falciparum growth inhibition at 48 hours (one generation). P. falciparum luciferase growth in erythrocytes, 48 h. Potency, µM (series often up to 28.7 µM), usual class: inhibitors. 5.9% of 310,000 active
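Parasite viability was followed by luminescence of a genomically integrated firefly luciferase. Cultures held 0.1% parasitemia at 2% hematocrit (final), incubated under 5% CO2 at 37 C.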
Vaccinia Venus: inhibitors of vaccinia virus (Venus reporter). 0.46% of 330,000 active. Potency, µM (series often up to 36.5 µM), usual class: inhibitors. AID 720580. Vaccinia virus Venus reporter expression, fluorescence; calls by dose curve; tested in A549 cells; further: nearly all actives have a fitted effect of over 30% in size
VACV mCherry inh: vaccinia inhibition (mCherry reporter). 0.63% of 310,000 active. Potency, µM (series often up to 36.5 µM), most hits filed as inhibitors. Vaccinia virus mCherry reporter infection, fluorescence. AID 720579; calls by dose curve; tested in A549 cells; further: nearly all actives have a fitted effect of over 35% in size
Of the large screens only hits and unclear results are named; the others gave an inactive call. Unless noted, the call rests on the fitted dose curve; in most records, active means well fitted curve in the direction sought with a large enough effect; inconclusive means small, poorly fitted or top-dose-only effect, or another doubt; inactive means no such curve, though single readings can be large; an effect the other way counts as inactive or inconclusive.

COc1ccccc1C1C(C(N)=O)=C(C)Nc2nc(-c3ccccc3Cl)nn21 (stereo not given)	Pf growth 96h inconclusive (no result: Pf growth 48h)
O=C1C=C(c2ccc3c(c2)OCO3)C[C@@H](c2ccc3c(c2)OCO3)C1	none
COc1ccccc1N1CCN(C(=O)CCn2nc(C)c(S(=O)(=O)N3CCCC3)c2C)CC1	none (no result: Pf growth 96h, AMA1-RON2 inh, Pf growth 48h)
CCOC(=O)N1CCN(C(=O)C(NC(=O)c2ccc(C(C)(C)C)cc2)C(C)C)CC1 (stereo not given)	Pf growth 96h inconclusive, Pf growth 48h 9.28µM (no result: Vaccinia Venus, VACV mCherry inh)
CCc1ccc(NC(=O)Cn2ccn(-c3ccc(OC)cc3)c(=O)c2=O)cc1	none (no result: Pf growth 96h, AMA1-RON2 inh, Pf growth 48h)
Cc1oc(-c2ccccc2NC(=O)C2CCCO2)nc1CNC(=O)c1cc(F)c(F)cc1F (stereo not given)	none (no result: Pf growth 96h, AMA1-RON2 inh, Pf growth 48h)
COCCCN1C(=O)c2ccc(C(=O)Nc3ccccc3OC)cc2C1=O	Pf growth 96h 4.7µM
CCn1c(C)c(P(c2ccccc2)c2ccccc2)[n+]2ccccc12	Pf growth 96h 8.3µM, Pf growth 48h 1.5µM
CCOCCCn1c(=N)c(C(=O)NC(C)c2ccccc2)cc2c(=O)n3cccc(C)c3nc21 (stereo not given)	none (no result: Pf growth 96h, AMA1-RON2 inh, Pf growth 48h)
Cc1ccc(C)c(Nc2ncnc(N)c2[N+](=O)[O-])c1	Pf growth 96h 2.1µM
OCC1(CCOc2ccccc2)CCN(CCCn2cccn2)CC1	Pf growth 96h 10µM
COc1ccc(N2CCN(C3(c4ccccc4)C(=O)c4ccccc4C3=O)CC2)cc1	none (no result: Pf growth 96h, AMA1-RON2 inh, Pf growth 48h)
O=C(Nc1ccccc1C(=O)Nc1nnc(C(F)(F)F)s1)c1ccccc1	Pf growth 96h 2.6µM, Pf growth 48h 1.2µM, Vaccinia Venus inconclusive, VACV mCherry inh inconclusive
CCC1=C2CC[C@H]3C(=O)N(C)C(=O)[C@H]3[C@H]2[C@@]2(Cc3ccccc3)C(=NCCOC)OC(=O)N2C1=O	none
CCOC(=O)N1CCN(C(=O)c2ccc(-n3c(C)ccc3C)cc2)CC1	Pf growth 96h 10.4µM, Pf growth 48h inconclusive
N#Cc1c2ccc([N+](=O)[O-])cc2[n+]([O-])n1-c1ccccc1	Pf growth 96h 10.4µM, Pf growth 48h 11.7µM (no result: AMA1-RON2 inh, Vaccinia Venus, VACV mCherry inh)
Clc1nc(CN2CCOCC2)nc2sc3c(c12)CCC3	none (no result: Vaccinia Venus, VACV mCherry inh)
Cc1ccc(S(=O)Cc2ccc(C(=O)NCc3ccc(OC(C)C)cc3)o2)cc1 (stereo not given)	none (no result: Pf growth 96h, AMA1-RON2 inh, Pf growth 48h)
COC(=O)c1[nH]c2ccc(Br)cc2c1NC(=O)CN1CCN(C2CCCCC2)CC1	Pf growth 96h 2.6µM, Pf growth 48h inconclusive (no result: Vaccinia Venus, VACV mCherry inh)
C=CCn1c(SCc2csc(C)n2)nc2sc3c(c2c1=O)CCC(C)C3 (stereo not given)	Pf growth 96h inconclusive, Pf growth 48h 12µM (no result: Vaccinia Venus, VACV mCherry inh)
Cn1nnc(NC(=S)NC(=O)c2cccs2)n1	none
FC(F)Sc1ccc(NC(=S)NC2CCCC2)cc1	none
COc1ccc2c(c1)C(C1=C(O)CC(C)(C)CC1=O)C1=C(CC(C)(C)CC1=O)O2 (stereo not given)	none (no result: Pf growth 48h, Vaccinia Venus, VACV mCherry inh)
CCOC(=O)c1cc(-c2ccccc2)sc1NC(=O)C(C)Sc1nnnn1C (stereo not given)	Pf growth 96h 10.4µM, Pf growth 48h inconclusive
CC(C)CC(=O)NC(c1ccccc1Cl)c1c(O)ccc2ccccc12 (stereo not given)	Pf growth 48h inconclusive, Vaccinia Venus inconclusive, VACV mCherry inh inconclusive
Cc1ccc(NC(=O)CCc2ccccc2)cc1S(=O)(=O)N1CCOCC1	none (no result: Pf growth 96h, Pf growth 48h)
CCCCN(Cc1nc2ccccc2c(=O)[nH]1)C(=O)COc1ccc(F)cc1Cl	Pf growth 96h 3.7µM, Pf growth 48h 2.62µM (no result: Vaccinia Venus, VACV mCherry inh)
COc1ccc(N(C)S(=O)(=O)c2cccc(C(=O)Nc3nc(C)cs3)c2)cc1	Pf growth 96h inconclusive, Pf growth 48h 13.1µM (no result: Vaccinia Venus, VACV mCherry inh)
Cc1cccc(CN2C(=O)NC(c3ccccc3)(c3ccccc3)C2=O)c1	Pf growth 96h inconclusive, Pf growth 48h 10µM, VACV mCherry inh inconclusive
